Bioassay records deposited in PubChem by several laboratories.
The list is not random: actives were taken first. Their share in the collection is about 3.4%.
NTR1 ag – agonists of human NTR1, primary screen, imaging, U2OS cells, beta-arrestin-GFP, high content; Neurotensin receptor type 1 (Homo sapiens), P30989; NTR1-U2OS beta-arrestin-GFP spot imaging, agonist mode; activation, % at 20 µM; 330,000 tested, 0.17% active; AID 493036, 2011;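 active = activation at or above 40% of the spot to cytoplasm intensity ratio, with at least 20 cells analyzed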;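 also: 0% = DMSO without peptide and 100% = 100 nM NTR1 peptide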
Target sequence (P30989 whole entry, looked up): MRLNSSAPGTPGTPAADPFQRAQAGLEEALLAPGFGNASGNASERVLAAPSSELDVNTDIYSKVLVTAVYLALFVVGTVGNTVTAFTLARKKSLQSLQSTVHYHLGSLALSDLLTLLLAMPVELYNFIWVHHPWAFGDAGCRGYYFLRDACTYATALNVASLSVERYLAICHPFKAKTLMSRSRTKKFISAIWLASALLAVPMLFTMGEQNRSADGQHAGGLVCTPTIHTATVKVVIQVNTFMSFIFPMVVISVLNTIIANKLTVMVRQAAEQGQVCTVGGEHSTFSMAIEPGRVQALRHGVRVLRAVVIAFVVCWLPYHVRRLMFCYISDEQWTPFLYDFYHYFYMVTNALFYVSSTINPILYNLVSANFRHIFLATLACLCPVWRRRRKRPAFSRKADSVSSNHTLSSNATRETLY
ANO1 block – TMEM16A chloride channel inhibitors, primary screen, cell-based, HTS; Anoctamin-1 (Mus musculus), Q8BHY3; normalized B-score (activity score, 25-100; higher = stronger inhibition) at 10 µM; HEK293 TMEM16A/YFP iodide influx fluorescence, ionomycin; 310,000 tested, 1.2% active; AID 588511, 2011;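 active = ratio plate-corrected score three or more library SD toward inhibition, starting fluorescence score within five deviations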;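 also: score derived from kinetic fluorescence span divided by baseline fluorescence per well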
MEKK2 mut-MEK5 – MEK5 binding signal on mutant MEKK2 PB1, primary screen, biochemical, multiplex bead flow cytometry, Alexa488-MEK5; 290,000 tested, 0.35% active; percent response, % at 10 µM; Alexa488-MEK5 binding to MEKK2 mutant; AID 1530, 2009; in the data active = percent response above about 24%, passing the limit was not always enough
TMEM16A act – TMEM16A chloride channel activators or potentiators, primary screen, cell-based, HTS; Anoctamin-1 (Mus musculus), Q8BHY3; HEK293 TMEM16A/YFP-H148Q/I152L, iodide quench fluorescence; active compounds read low; B-score at 10 µM; 340,000 tested, 0.3% active; AID 623877, 2012;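 active = fluorescence-ratio B-score plate-corrected deviation score at least 3 library SD below zero, with starting fluorescence score within 5 deviations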;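 also: channel opened by trigger with iodide after compound preincubation; score built on the fluorescence ratio of max minus min over baseline; more negative score means more quench and so TMEM16A activation or potentiation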
MEKK2 WT-MEK5 – modulators of MEK5 binding to wildtype MEKK2, primary screen, biochemical, multiplex bead flow cytometry, Alexa488-MEK5; Mitogen-activated protein kinase kinase kinase 2 (Homo sapiens), Q9Y2U5; Alexa488-MEK5 binding to MEKK2 WT; actives lie on both sides; binding response (% of control), % at 10 µM; 290,000 tested, 1.1% active; AID 1531, 2009; in the data active = binding response below about 67% or above about 130%
MEKK3 PB1 HTS – modulators of MEKK3-MEK5 PB1 binding, primary screen, biochemical, wildtype MEKK3, multiplex bead flow cytometry, Alexa488-MEK5; binding response (% of control), % at 10 µM; Mitogen-activated protein kinase kinase kinase 3 (Homo sapiens), Q99759; bead-based flow cytometry, Alexa488-MEK5 binding to MEKK3; actives lie on both sides; 0 = blocked by unlabeled MEK5, 100 = vehicle; 290,000 tested, 1.4% active;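 active = binding response more than 3 SD above or below the average of its plate-row segment, actives on both sides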;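 also: Alexa488 bead fluorescence after subtracting the streptavidin-only scavenger bead signal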
MEKK2wt confirm – modulators of MEK5 binding to wildtype MEKK2, confirmation, biochemical, single concentration, multiplex bead flow cytometry; Alexa488-MEK5 binding to MEKK2 WT; actives lie on both sides; binding response (% of control), % at 10 µM; AID 1892, 2009; shares compounds with MEKK3 PB1 HTS; 5,900 tested, 2.4% active; in the data active = binding response below about 16% or above about 210%; inactive = in between
MEKK2mut confirm – mutant MEKK2 PB1-MEK5 binding signal retest – biochemical, single concentration, multiplex bead flow cytometry, confirmation | 5,900 tested, 2% active | AID 1893, 2009 | percent response, % at 10 µM | shares compounds with MEKK3 PB1 HTS | Alexa488-MEK5 binding to MEKK2 mutant; in the data active = percent response mostly above about 71%, no sharp cut-off; inactive = mostly below about 38%;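 also: higher means compound restores mutant binding toward wildtype level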
MEKK3 confirm – MEKK3 wild-type PB1 binding to MEK5, inhibitors, confirmation, biochemical, bead multiplex flow cytometry, single concentration, wildtype; binding response (% of control), % at 10 µM; 5,900 tested, 1.8% active; Alexa488-MEK5 binding to MEKK3; active compounds read low; shares compounds with MEKK3 PB1 HTS;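 active = binding response below 72% of control, or above a set upper limit, though filed actives all read lower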;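 also: 100% = DMSO only wells and 0% = binding blocked by excess unlabeled MEK5; lower values mean stronger disruption of MEK5 binding to MEKK3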
Active calls of the source: *; i = inactive; / = no result shown; [ ] = remark or other dose.

SMILES	NTR1 ag	ANO1 block	MEKK2 mut-MEK5	TMEM16A act	MEKK2 WT-MEK5	MEKK3 PB1 HTS	MEKK2wt confirm	MEKK2mut confirm	MEKK3 confirm
Cc1ccc(C(=O)CCC(=O)N2CCN(C(=O)c3ccco3)CC2)cc1	-1	i	/	i	/	/	/	/	/
OC(COc1ccccc1)CN(Cc1ccccc1)CC(O)COc1ccccc1 (stereo unspecified)	8	i	/	i	/	/	/	/	/
N#Cc1ccc(Cn2c(=O)c(C#N)c3n(c2=O)CCC3)cc1	-2	i	-21	i	0.0*[inhibitor]	0.0*[inhibitor]	106	6	104
COc1ccc(S(=O)(=O)N2CCN(C(=O)c3ccc(NC(C)=O)cc3)CC2)cc1	0	/	/	i	/	/	/	/	/
COc1ccc(/C=C(/C#N)C(=O)Nc2ccccc2C)cc1C(=O)O	1	i	0	i	106	108	/	/	/
Cc1cccc(C(=O)NCc2nnc3c4ccccc4c(-c4ccccc4)nn23)c1	0	i	0	i	107	146*	95	-4	94
CN1CCN(C(=O)/C(=C\c2cccs2)NC(=O)c2ccco2)CC1	-1	i	0	i	108	134*	107	7	107
COc1ccc(C2c3ccc4ccccc4c3Oc3ncn(CCN4CCOCC4)c(=N)c32)cc1 (stereo unspecified)	24	i	24	i	179*	108	172	42	112
CCOc1ccc(NC(=O)CN(C)C(=O)Cc2c(C)nc3ccccc3c2C)cc1OCC	0	i	7	i	110	108	/	/	/
NC(N)=N/N=C/c1ccc(OCc2ccccc2Cl)cc1	16	i	49*	i	208*	111	209*	45	103
CN(C)CCCN(CCCNC(=O)/C=N/O)Cc1ccccc1	1	i	80*	i	179*	112	127	28	116
CCOc1ccccc1C(=O)NCC(=O)NCC(C)(C)N1CCOCC1	0	/	/	i	/	/	/	/	/
O=C1C(Nc2ccccc2)=C(NS(=O)(=O)c2ccccc2)C(=O)c2ccccc21	0	i	0	i	106	139*	96	-7	92
Cc1ccc(S(=O)(=O)N(CC(=O)N=Nc2c(O)[nH]c3ccccc23)c2cccc(C)c2)cc1	14	i	0	i	102	150*	95	-6	102
O=C(COC(=O)c1cccc(S(=O)(=O)N2CCN(c3ccccc3)CC2)c1)NCC1CCCO1 (stereo unspecified)	-1	i	-32	i	76	87	/	/	/
CC1(O)CC(C)(C)C(C#N)C(=O)N1 (stereo unspecified)	/	/	/	i	/	/	/	/	/
O=C(C[n+]1ccccc1)N/N=C/c1cc(Br)cc(Br)c1O	-1	i	-2	i	107	105	/	/	/
Cc1nc(-c2ccc(F)cc2)c(CC(=O)N(C)CC(=O)Nc2ccccc2Br)s1	-1	i	/	i	/	/	/	/	/
Cc1ccc(C)c(OCCC(=O)OCC(=O)NCCNC(=O)COC(=O)CCOc2cc(C)ccc2C)c1	4	i	/	i	/	/	/	/	/
COc1ccc(CCC(=O)Nc2cccc(Cl)c2)cc1	1	i	0	i	107	130*	122	10	105
C#CCOCCOCCOCCNc1nc(N2CCN(C(=O)[C@H]([C@@H](C)CC)n3cc([C@@H](N)Cc4ccc(O)cc4)nn3)CC2)nc(N2CCN(C(=O)[C@H](Cc3ccc(O)cc3)n3cc([C@@H](N)CC(C)C)nn3)CC2)n1	-3	i	50	i	181*	114	118	8	101
Cc1cc(C(=O)c2cnc(/N=C/N(C)C)s2)cc(C)c1O	1	i	-17	i	0.0*[inhibitor]	0.0*[inhibitor]	109	4	104
CC(=O)c1ccc(-n2nncc2C(C)(C)C)cc1	1	i	-13	i	84	83	/	/	/
CCCC1(c2ccccc2)NC(=O)NC1=O (stereo unspecified)	-1	i	9	i	110	104	/	/	/
O=C(/C=C/c1cccs1)Nc1ccncc1	0	i	-1	i	96	100	/	/	/
SMILES	NTR1 ag	ANO1 block	MEKK2 mut-MEK5	TMEM16A act	MEKK2 WT-MEK5	MEKK3 PB1 HTS	MEKK2wt confirm	MEKK2mut confirm	MEKK3 confirm
CC1(C)Cc2cccc(OCC(=O)Nc3cccnc3)c2O1	1	i	9	i	122	130*	98	-4	99
COc1ccc(-c2nnn(CC(=O)Nc3ccc4c(c3)OCCO4)n2)cc1OC	-1	/	/	i	/	/	/	/	/
CC(C)OC(=O)CSc1nc2ncccc2[nH]1	-1	i	-14	i	45*[inhibitor]	33*[inhibitor]	100	-2	102
Cc1ccccc1Nc1cc(C)c2c(O)cccc2n1	2	i	-7	i	75	57*[inhibitor]	115	16	100
CCOc1ccc(S(=O)(=O)Oc2ccc3ccccc3c2)cc1	3	i	0	i	106	148*	98	-7	101
Cc1ccc2cc(CN(Cc3ccco3)C(=O)C3CCCCC3)c(=O)[nH]c2c1C	6	i	-7	i	98	92	/	/	/
N=c1c2c(ncn1Cc1ccco1)Oc1ccc3ccccc3c1C2c1ccccc1 (stereo unspecified)	8	i	3	i	114	102	/	/	/
Cc1cccc(S(=O)(=O)c2c(N)n(-c3ccccc3)c3nc4ccccc4nc23)c1	0	i	0	i	105	138*	97	-3	107
O=C(NCCCCCCNC(=O)c1cncc(O)c1)c1cncc(O)c1	0	i	4	i	108	116	/	/	/
